Measured values as given in PubChem BioAssay.

test: HepG2 cell viability effects, profiling panel, calcein-AM fluorescence, 48 h, basal (AID 1164); conditions: higher = more signal; also: test concentration not given here

SMILES | z-score
COc1ccc(NC(=O)O[C@H]2[C@@H]3OC(=O)[C@H](Cc4cccc(Br)c4)C/C=C/C[C@@H](Cc4cccc(Br)c4)C(=O)O[C@H]3[C@@H](OC)O[C@@H]2CO)cc1 | 0.323
[N-]=[N+]=NCc1ccccc1[C@H]1OC(c2ccc(OCCCO)cc2)=N[C@@]1(CCS(=O)(=O)c1ccccc1)C(=O)NCc1ccccc1 | 1.35
COc1cc(NN2C(C(O)C3CCCCC3)C=CC3C(=O)N(C)C(=O)C32)cc(OC)c1OC (configuration not stated) | -0.848
O=C1[C@@H]2[C@@H](CC(COc3ccccc3)=C3[C@@H](CCc4ccccc4)OB(O)C[C@@H]32)C(=O)N1Cc1ccccc1 | -0.752
O=C1OCCC=C[C@H]2OC34C=CCN(c5ccc(Cl)cc5)C(=O)[C@H]3N(CCCCCCO)C(=O)[C@@H]4C12 (some centres not stated) | 1.21
CCOC(=O)C[C@H]1[C@H](OC(=O)c2ccccc2-c2ccccc2)[C@@H](NC(=O)c2ccc3ccccc3n2)c2cc(OCCCO)ccc2N1C(=O)c1ccccc1 | 0.305
COC(=O)[C@@]1(Cc2ccc(OC)cc2)[C@H]2c3cc(C(=O)N4CCCC4)n(Cc4ccc(S(C)(=O)=O)cc4)c3C[C@H]2CN1C(=O)c1ccccc1 | 0.47
C=C[C@@H](C)[C@@H](OC(=O)Nc1ccc(SC)cc1)c1ccc(OCCO)cc1 | -1.37
NCCCCCNC(=O)[C@@H]1C[C@@H]2C(=O)N3CCC[C@H]3C(=O)N2[C@@H]1c1ccc(O)cc1 | 0.2
O=C1OCCC/C=C\[C@H]2OC34C=CCN(c5ccc6ccccc6c5)C(=O)[C@H]3N(CCCO)C(=O)[C@@H]4C12 (some centres not stated) | 0.275
CC(=O)NCCCC[C@@H]1NC(=O)[C@@H]2C[C@H](C(=O)NCCCCCCN)[C@H](c3cccc(OCCO)c3)N2C1=O | 0.268
COCCOC(=O)N1C(=O)[C@@]2(c3cc(C#CCNC(N)=O)ccc31)[C@H](c1ccc(OCCO)cc1)N1[C@H](c3ccccc3)[C@H](c3ccccc3)OC(=O)[C@H]1[C@@H]2C(N)=O | 0.334
